# Screening results deposited in PubChem BioAssay by several laboratories.
# Insulin prom inh: inhibitors of insulin promoter-driven GFP, primary screen, imaging, TRM-6 cells (human fetal islet line), eGFP reporter, cell count; reporter expression induced with tamoxifen; inhibition, % at 2 µM; hit rate 0.9% among 130,000; AID 1273, 2008;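 active = inhibition above the mean plus 3 SD, with well images judged a real hit on visual review, cut at about 60% in these data, passing the limit was not always enough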
# Insulin prom up: insulin promoter activators in MIN6 cells, imaging, high-content screening, mouse beta cells | z-score at 5 µM | MIN6 insulin promoter-GFP reporter; stronger effect = higher value | hit rate 0.3% among 190,000;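 active = z-score above 3 at 5 µM with at least 500 cells counted in the well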
# HCT116 bCat-KO: primary screen for growth suppressors in beta-catenin knockout HCT116 cells (colon tumor, human); hit rate 1.5% among 140,000; viability, % at 10 µM; HCT116 beta-catenin knockout viability, CellTiter-Glo, 60 h; stronger effect = lower value;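 active = viability at or under a set limit, the compound median less 4 SD, cut at about 6% in these data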
# Lmaj promast: Leishmania major promastigote growth inhibition, primary screen. Leishmania major promastigotes, resazurin fluorescence viability. inhibition, % at 10 µM. hit rate 9% among 200,000. AID 1063, 2008; in the data active = inhibition above about 50%;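 note: promastigotes grown with compound for 44 hours at 28 °C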
# HCT116 PTEN-null: growth suppression of PTEN-null HCT116, primary screen, cell-based, CellTiter-Glo | HCT116 PTEN-null viability, 60 h; stronger effect = lower value | viability, % at 10 µM | hit rate 1.2% among 140,000 | AID 827, 2007;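 active = viability at or below a set limit, 4 SD under the median of all tested compounds, cut at about 3.7% in these data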;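 note: PTEN knockout HCT116 line with beta catenin targeted HCT116 as companion control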
# Autophagy mod: autophagy modulators in MEF cells, primary screen, imaging, high-content, MEF GFP-LC3. calls only at 10 µM (by protocol). hit rate 0.98% among 190,000. MEF GFP-LC3 puncta imaging; test concentration mostly 10 µM;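 active = percentage of spot-positive cells more than 3 SD above its plate mean, without a fluorescence outlier flag or 80% toxicity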
# Numbers stand for hits; 0 = inactive; - = not tested or not shown; + = active, no number. Only some compounds are listed: those with a hit (about 9.6% of all), similar ones and a draw of the others.
SMILES,Insulin prom inh,Insulin prom up,HCT116 bCat-KO,Lmaj promast,HCT116 PTEN-null,Autophagy mod
CC1CC(C)(C)Nc2ccc(OC(=O)c3ccco3)cc21 (centres undefined),0,0,0.8,98,0.7,0
O=C(CSCc1cccc(Cl)c1)N1CCN(Cc2ccc3c(c2)OCO3)CC1,0,-,0,91.1,0,0
Brc1ccc2c(c1)C(C1=NCCN1)c1ccccc1CS2 (centres undefined),0,0,0,0,0,0
CCOC(=O)c1c(NC(=O)c2nn(CC)cc2Br)sc(C)c1C,0,0,0,0,0,0
COc1cccc(C2=NOC(C(=O)NCC3CCCO3)C2)c1 (centres undefined),0,0,0,0,0,0
O=C(Nc1ccc(C2CC2(Cl)Cl)cc1)c1ccccc1Br (centres undefined),0,0,0,83,0,0
O=C(NCc1ccc2c(c1)OCO2)c1cccc(C(=O)NCc2ccc3c(c2)OCO3)c1,0,0,0,0,0,0
Cc1ccccc1Nc1cc(C(=O)NCc2ccco2)c2ccccc2n1,0,0,0,76,0,0
NC(=S)N/N=C/c1ccc(-c2cc(Cl)ccc2Cl)o1,0,0,0,100.4,0,0
COc1cc(OC)cc(C(=O)Nc2ccccc2-c2nnn(CC(N)=O)n2)c1,0,-,-,0,-,0
CCN(CC)c1ccc2c(c1)OC(N)=C(C#N)C2c1cccnc1 (centres undefined),-,0,0,81.4,0,+
C=CCn1c(=O)c2ccccc2n2c(SCC(=O)Nc3sc(C)c(CC)c3C(=O)OCC)nnc12,0,0,0,71,0,0
COC(=O)N/N=C/c1ccc(-c2cccc(Cl)c2)o1,0,0,0,61.1,0,0
COCCNC(=S)N/N=C(\C)c1ccc(Cl)c(Cl)c1Cl,-,0,-,0,-,0
CCCNCC1COc2ccccc2O1 (centres undefined),0,-,0,0,0,0
Nc1nc(SCc2ccc(Cl)cc2Cl)nc2nc3c(cc12)CCCC3,0,0,0,0,0,+
CN(CC(=O)Nc1ccc(Cl)c(Cl)c1)C(=O)C12CC3CC(CC(C3)C1)C2,0,0,0,92.4,0,0
O=C(O)c1ccc(NS(=O)(=O)c2ccc3nnn(O)c3c2)cc1,0,-,0,0,0,0
CSC1=NC(C)(C)C=C(/C=C/c2c(Cl)cccc2Cl)N1,0,0,-,58,-,0
CC1=C/C(=N\NC(=S)Nc2cccnc2)CC(C)(C)C1,-,0,-,99.4,-,0
O=C(N1CCOCC1)N1CCN(c2ccccn2)CC1,0,0,0,0,0,0
CC(NC(=O)Nc1nnc(C(F)(F)F)s1)(C(F)(F)F)C(F)(F)F,0,0,2.4,0,1.8,0
Cc1cc(C(=O)CCl)c(C)n1CCc1ccc(Cl)cc1,-,0,-,101,-,0
CCCN(CCC)CCCNC(=S)Nc1ccc2nc(N3CCCC3)cc(C)c2c1,-,0,-,87,-,0
COc1cc2nc(Cl)nc(N3CCN(C)CC3)c2cc1OC,-,0,-,0,-,0
SMILES,Insulin prom inh,Insulin prom up,HCT116 bCat-KO,Lmaj promast,HCT116 PTEN-null,Autophagy mod
Cc1cc(C)cc(NC(=O)Cn2c(-c3ccccc3Cl)nc3ccccc32)c1,-,-,0,0,0,0
Cc1ccc(C2(C)NC(=O)N(CC(=O)NCCC3=CCCCC3)C2=O)cc1 (centres undefined),0,0,0,0,0,0
C=CCn1c(SCC(=O)Nc2ccc(C(=O)OCC)cc2)nnc1-c1sc(N)nc1C,0,0,0,57.7,0,0
COc1ccc(/C=N/NC(=O)CN(c2ccc(OC)cc2)S(=O)(=O)c2ccccc2)cc1,-,-,-,0,-,0
CCOc1ccc(C(=O)Nc2ccccc2C#N)cc1[N+](=O)[O-],0,0,0,0,0,0
COc1ccc(NC(C)C(=O)N/N=C/c2ccc([N+](=O)[O-])s2)cc1 (centres undefined),-,0,-,100,-,0
Cc1ccc(NC(=S)Nc2ccc3[nH]c(=O)[nH]c3c2)cc1C,-,0,-,-,-,-
CCN(CC)c1ccc(NC(=O)CN2CCN(c3ccc(F)cc3)CC2)cc1,-,0,0,72,0,0
C=CCOC(=O)c1cc(-c2ccc(/C=C3\C(=O)NC(=O)C(C#N)=C3C)o2)ccc1Cl,0,0,0,86,0,0
COc1cc(C(=O)Nc2ccc(NC(=O)C(C)C)nc2)cc(OC)c1OC,-,0,-,-,-,-
Cc1ccc(-n2c(C)cc(C=C3C(=O)CC(C)(C)CC3=O)c2C)cc1,0,0,0,98.2,0,0
Cc1cccc(NC(=O)COc2cccc3c2CCN(C)C3=O)c1C,-,0,-,0,-,0
O=[N+]([O-])c1ccc(N2CCCCC2)cc1NCCOc1ccccc1,0,0,0,69,0,0
CC(=O)c1nnn(-c2nc(N)nc(N(c3ccccc3)c3ccccc3)n2)c1C,0,0,0,92,0,0
NC(=O)CC(NC(=O)c1ccccc1)c1ccc(NCc2ccccc2)c([N+](=O)[O-])c1 (centres undefined),-,0,-,-,-,-
Cc1cc(C)n(-c2nc(Nc3ccccc3)nc(-n3nc(C)cc3C)n2)n1,0,0,0,0,0,0
CC(C)C(NC(=O)C(Cc1ccccc1)NC(=O)OCc1ccccc1)C(=O)O (centres undefined),-,-,-,0,-,0
CC(=O)N(CCCN(C)C)CCC(C)CCC=C(C)C (centres undefined),0,0,0,100.3,0,0
CC(C)(C)NCC(O)CON=C1c2ccccc2-c2ccccc21 (centres undefined),-,0,-,99,-,0
CCc1ccc(NC(=O)CSc2nc3ccccc3c(=O)n2CCCN2CCC(C)CC2)cc1,0,0,-,77.2,-,0
COC(=O)c1ccc(Cn2nc(C)cc2C)cc1,0,-,0,0,0,0
Cc1ccc(C)c(C(=O)CCC(=O)Nc2cccnc2)c1,0,-,0,0,0,0
O=C(CN1CCCC1)Nc1nnc(-c2cccs2)s1,0,0,0,0,0,0
COc1ccc(CC(=O)Nc2nc3ccccc3s2)cc1S(=O)(=O)N1CCOCC1,-,0,0,0,0,0
Cc1cc(N=Cc2cc(Cl)ccc2O)no1,0,0,0,0,0,0
O=C(CSc1cccc2cccc(Cl)c12)OCC(=O)N1CCN(C(=O)c2ccco2)CC1,0,0,0,52.7,0,0
CCCC(=O)NC(=S)Nc1ccc(N2CCOCC2)c(Cl)c1,0,0,0,60,0,0
Fc1ccc(NC(=S)NCCN2CCOCC2)cc1,0,0,-,0,-,0
COc1ccccc1-c1cc2nc(C)c(CCC(=O)NC(C)CCc3ccco3)c(C)n2n1 (centres undefined),-,0,0,98,0,0
